Screening data deposited in PubChem by National Center for Advancing Translational Sciences (NCATS).
This is a sample that favours compounds with a hit; in the whole collection about 1.2% have one here.
ERK AVP inh – qHTS Assay for Inhibitors of the ERK Signaling Pathway using a Homogeneous Screening Assay | 72,000 compounds, 0.99% hits | Potency, µM (doses to about 57.5 µM), usual class: inhibitors | AID 995, 2007 | HEK293-V1b, vasopressin-stimulated pERK AlphaScreen; note: nearly all actives have a fitted effect of over 55% in size
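HEK293 cells stably expressing V1b receptor, preincubated 30 min at 37 °C with compound, then stimulated 5 min with 25 nM vasopressin. Phospho-ERK by AlphaScreen SureFire after 5 h RT; normalized to DMSO and vasopressin; AC50 by Hill fit.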
YjeE inh – qHTS Assay for Inhibitors of YjeE | tRNA threonylcarbamoyladenosine biosynthesis protein TsaE (Escherichia coli (strain … | purified YjeE enzyme, qHTS inhibition assay | Potency, µM | 71,000 compounds, 0.05% hits
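Fluorescence polarization of a BODIPY Texas Red–ADP probe (2 uM) bound to purified YjeE (10 uM) was read after 15 min room-temperature incubation with compounds. Loss of polarization marks inhibitors; ADP serves as titrated control.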
BRCT inh red – qHTS Assay for Inhibitors of BRCT-Phosphoprotein Interaction (Red Fluorophore). BRCT-phosphopeptide binding, red fluorescence polarization. Breast cancer type 1 susceptibility protein (Homo sapiens), P38398. 75,000 compounds, 0.03% hits. Potency, µM (series often up to 76.9 µM), usual class: inhibitors
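Rhodamine-labelled pBACH1 10-mer (100 nM) bound to BRCT domain (100 nM) at pH 7.3; compounds incubated 12 min room temperature, polarization read. Free peptide defines full inhibition; unlabelled decapeptide titrated as control.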
BRCT inh green – qHTS Assay for Inhibitors of BRCT-Phosphoprotein Interaction (Green Fluorophore); BRCA1 BRCT-phosphopeptide binding, green fluorescence polarization; 75,000 compounds, 0.05% hits; Potency, µM (series often up to 76.9 µM), actives largely listed as inhibitors; Breast cancer type 1 susceptibility protein (Homo sapiens), P38398
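Fluorescence polarization: His-tagged BRCT (~35 kDa BRCA1 C-terminus, 250 nM) bound to 100 nM fluorescein-labeled phosphorylated 10-aa BACH1 peptide, pH 7.3 phosphate buffer with DTT and Tween 20. Compounds incubated 12 min at room temperature; inhibition read as lowered polarization.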
Pol III holo inh – qHTS Assay for Inhibitors of DNA Polymerase III Holoenzyme System | reconstituted DNA polymerase III holoenzyme replication, biochemical | Potency, µM (series often up to 57.1 µM) | 71,000 compounds, 0.25% hits | AID 603, 2007
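Reconstituted *E. coli* holoenzyme (0.35 nM Pol III, 1 nM beta, 154 nM SSB, 2 nM primase) was preincubated with compound for 15 min at RT. Synthesis on 1.4 nM ssM13Gori ran 35 min, then was stopped with PicoGreen/EDTA and read as dsDNA fluorescence.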
A number is an active result; i = inactive; ? = inconclusive; nt = no result shown; [ ] = another dose, or the depositor's remark. Calls come from the whole dose curve; as a rule, active = well fitted curve in the direction sought with a large enough effect; inconclusive = small, poorly fitted or top-dose-only effect, or another doubt; inactive = no such curve, though single readings can be large; an effect the other way counts as inactive or inconclusive.

SMILES	ERK AVP inh	YjeE inh	BRCT inh red	BRCT inh green	Pol III holo inh
COc1ccccc1OCc1ccc(C(=O)Nc2ccncc2)o1	15.8µM	i	i	i	i
O=S(=O)(c1ccccc1Cl)N1CCC(O)(c2ccc3c(c2)OCO3)CC1	31.6µM	i	i	i	i
O=C(C(Cc1ccccc1)n1cccc1)N1CCCCC1 (configuration not stated)	i	i	i	i	i
COc1ccc(N2CCN(C(=O)C(Cc3ccccc3)n3cccc3)CC2)cc1 (configuration not stated)	25.1µM	i	i	i	i
N[C@@H](Cc1c[nH]c2ccccc12)C(=O)NCC(=O)O	nt	i	nt	nt	i
C=Cc1c(C)c2cc3[nH]c(cc4nc(cc5nc(cc1[nH]2)C(C)=C5CCC(=O)O)C(CCC(=O)O)=C4C)c(C)c3C=C	i	?	i	i[3.08 µM]	i
O=S(=O)(c1ccc2c(c1)OCCO2)N1CCC(O)(c2ccc(Cl)cc2)CC1	i	i	i	i	i
OC(COc1ccc(Cl)c2ccccc12)CN1CCN(c2ccccn2)CC1 (configuration not stated)	20µM	i	i	i	i
CN[C@@H]1[C@H](O)[C@H](NC)[C@@H]2O[C@]3(O)C(=O)C[C@@H](C)O[C@H]3O[C@@H]2[C@H]1O	nt	i	nt	nt	i
COc1ccc(OCC(=O)Nc2ccc(S(=O)(=O)N3CCCCCC3)cc2)cc1	i	i	i	i	i
C=CC1=C(C)C2=Cc3c(C=C)c(C)c4[n]3[Sn+2][n]3c(c(C)c(CCC(=O)O)c3=CC3=NC(=C4)C(C)=C3CCC(=O)O)=CC1=N2	i	79.4µM	?	i	39.8µM
Cc1nc2c(c(=O)n1Cc1ccccc1Cl)c1nc3ccccc3nc1n2Cc1ccco1	25.1µM	i	i	i	i
COc1cccc(-c2nc(NC3CC3)c3ccccc3n2)c1	12.6µM	i	i	i	i
N#CC1=C(N)Oc2n[nH]c(-c3cccs3)c2C1c1ccoc1 (configuration not stated)	?	i	i	i	i
O=c1[nH]c(=O)n([C@@H]2O[C@H](CO)[C@@H](O)[C@H]2O)cc1F	i	nt	i	i	nt
COc1ccc2c(c1OC)C(=O)OC2[C@H]1c2c(cc3c(c2OC)OCO3)CCN1C (some centres not stated)	i	i	i	i	i
O=C(O)c1ccc2cc(-c3ccc(O)c(C45CC6CC(CC(C6)C4)C5)c3)ccc2c1	?	nt	i	i	nt
C=CCOC(=O)C(C(C)=O)C(NC(=O)OC)c1ccc2ccccc2c1 (configuration not stated)	i[11.5 µM]	nt	i[15.4 µM]	i[15.4 µM]	nt
O=S(=O)(NC1CC2CCC1C2)c1ccc2c(c1)OCCO2 (configuration not stated)	25.1µM	i	i	i	i
O=C1CC(c2cccs2)Cc2nc(NCC3CCCO3)ncc21 (configuration not stated)	20µM	i	i	i	i
O=C(CS(=O)(=O)Cc1ccccc1)Nc1nc2ccccc2s1	25.1µM	i	i	i	i
CN1[C@@H]2CC[C@H]1CC(OC(c1ccccc1)c1ccccc1)C2 (some centres not stated)	i[11.5 µM]	i	i[15.4 µM]	i[15.4 µM]	i[11.4 µM]
COc1ccc2c(c1OC)C(Cc1ccccc1)N1CCc3cc4c(cc3C1=C2)OCO4 (configuration not stated)	6.31µM	nt	i	i	nt
CC1CCCCN1C(=O)CSc1nc2ccsc2c(=O)n1Cc1ccccn1 (configuration not stated)	25.1µM	i	i	i	i
CN1CCN(CC(=O)Nc2cccc3ccccc23)CC1	i[11.5 µM]	i	i[15.4 µM]	i[15.4 µM]	i[11.4 µM]
COc1ccccc1OCC(=O)Nc1ccc(S(=O)(=O)N2CCCCCC2)cc1	25.1µM	i	i	i	i[11.4 µM]
CCCCc1c(C)nn(-c2nnc3c4ccccc4n(CC)c3n2)c1C	20µM	i	i	i	i
Cc1cc2ncn(C3CC(=O)N(Cc4ccccc4)C3=O)c2cc1C (configuration not stated)	31.6µM	i	i	i	i
O=C(CSc1nc2ccccc2c2ccccc12)c1ccccc1	i[11.5 µM]	i	i[15.4 µM]	i[15.4 µM]	i[11.4 µM]
